Among all 350,000 compounds or so, about 6,000 (1.7%) were called active. Not shown: some 5% with an inconclusive outcome. This excerpt belongs to a sample that is enriched for actives. Unmarked numbers belong to inactive results. Rule as the data show it: active = CPE inhibition above about 20% (passing the limit was not always enough); inconclusive = no clear call, values can overlap the other calls; tested in BHK-21 cells.

The nature of the assay: protection of cells from dengue 2 killing – plate reader, single concentration, primary screen (AID 651640).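 Also: 0% = median of neutral control wells and 100% = median of positive control wells.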 The note with it: DENV2-infected cells, cytopathic effect rescue, at 9.99 µM, stronger effect = higher value. A general note: Damage to the host cells serves as the signal in cytopathic effect assays.
As for `COCC(=O)N(C)C[C@@H]1Oc2cc(C#Cc3cccnc3)ccc2S(=O)(=O)N([C@H](C)CO)C[C@H]1C`, the CPE inhibition is 0.786%.

Take `COC(=O)C1=C(C)N(Cc2cccc(C(F)(F)F)c2)C(=NCc2cccc(C(F)(F)F)c2)NC1c1ccccc1C(F)(F)F` (stereo unspecified): the CPE inhibition was 19.7%.

As for `C/C=C/c1ccc([C@@H]2[C@H](CO)N(CCC(F)(F)F)C23CN(C(=O)CC)C3)cc1`, the CPE inhibition is 8.21%.

Turning to `C[C@H]1CN([C@@H](C)CO)C(=O)Cc2cc(NC(=O)Nc3cccc4ccccc34)ccc2O[C@@H]1CN(C)C`, the CPE inhibition is 25.6% (active).

In the case of `Cc1noc(C)c1NC(=O)Nc1ccc2c(c1)C(=O)N([C@H](C)CO)C[C@H](C)[C@H](CN(C)C(=O)C1CCCCC1)OCCCC[C@@H](C)O2`, the CPE inhibition was -8%.

In the case of `C[C@H](CO)N1C[C@H](C)[C@H](CN(C)S(=O)(=O)c2cn(C)cn2)OCCCC[C@H](C)Oc2ccc(N(C)C)cc2C1=O`, the CPE inhibition is 1.23%.

On to `Cc1ccc(S(=O)(=O)Nc2ccc3c(c2)C(=O)N([C@H](C)CO)C[C@@H](C)[C@H](CN(C)S(=O)(=O)c2ccc(C)cc2)OCCCC[C@@H](C)O3)cc1`, for which the CPE inhibition is 1.84%.

As for `Cc1noc(C)c1S(=O)(=O)N(C)C[C@@H]1OCCCC[C@H](C)Oc2ccc(NC(=O)Nc3ccc4c(c3)OCO4)cc2C(=O)N([C@H](C)CO)C[C@H]1C`, the CPE inhibition is 27.1% (active).

On to `COC(=O)CN1C(=O)[C@H]2[C@@H](/C=C/c3ccccc3)N3C(=O)CN(CC4CC4)C(=O)[C@@]3(Cc3ccccc3)[C@H]2C1=O`, for which the CPE inhibition was 51% (active).

As for `C[C@H]1CN([C@@H](C)CO)C(=O)c2cccc(NS(=O)(=O)c3ccc(Cl)cc3)c2O[C@H]1CN(C)S(=O)(=O)c1ccc(Cl)cc1`, the CPE inhibition is -6.39%.

Turning to `O=C(CN1CCOCC1)N[C@@H]1CC[C@H](CCNS(=O)(=O)c2ccccc2F)O[C@H]1CO`, the CPE inhibition is 28.5% (active).

For the molecule `CN1c2ccc(-c3cccc(F)c3)cc2[C@@H]2[C@@H](CCN2C(=O)Nc2ccccc2F)[C@@H]1CO`, the CPE inhibition was -9.74%.

Turning to `CN1C(=O)c2cc(NC(=O)Cc3ccccc3)ccc2OC[C@H]2O[C@H](CC(=O)NCc3ccc(Cl)cc3)CC[C@H]21`, the CPE inhibition is -3.46%.

As to `C[C@H](CO)N1C[C@H](C)[C@H](CN(C)S(C)(=O)=O)Oc2ncc(C3=CCCC3)cc2C1=O`, the CPE inhibition was 32.1% (active).

As for `CC1(C)S[C@@H]2[C@H](NC(=O)COc3ccccc3)C(=O)N2C1C(=O)OCc1ccccc1` (stereo partly specified), the CPE inhibition is 9.26%.

As to `CO[C@@H]1CN(C)C(=O)c2cc(NS(=O)(=O)c3ccccc3)ccc2OC[C@@H](C)N(C(=O)NC(C)C)C[C@@H]1C`, the CPE inhibition is 10.4%.

Turning to `O=C(NC1CCC1)[C@H]1[C@H](CO)[C@H]2Cn3c(ccc(C4=CCCCC4)c3=O)[C@@H]1N2CC1CC1`, the CPE inhibition was -0.675%.

Regarding `Cc1noc(C)c1NC(=O)N(C)C[C@@H]1Oc2c(NC(=O)CCCCCC(=O)Nc3ccccc3N)cccc2C(=O)N([C@H](C)CO)C[C@@H]1C`, the CPE inhibition was 57.6% (active).

For `CCC(C(=O)NC(C)(C)C)n1c(-c2ccccc2)nc2ccccc21` (stereo unspecified), the CPE inhibition was -20.3%.

Turning to `CC(C)CC#Cc1ccc([C@@H]2[C@@H](CO)N3C(=O)CN(C(=O)c4cnccn4)C[C@@H]23)cc1`, the CPE inhibition was -1.01%.

For `Cc1cc(C(=O)OCC(=O)N2c3ccccc3NC(=O)C2(C)C)c(C)n1-c1ccccc1`, the CPE inhibition is -1.8%.

For `COc1ccc(C2=NOC(Cn3nc(C(=O)NCc4ccc5c(c4)OCO5)cc3-c3ccccc3)C2)cc1` (stereo unspecified), the CPE inhibition is 10.2%.

As to `C[C@H]1CN([C@@H](C)CO)S(=O)(=O)c2ccc(-c3cncnc3)cc2O[C@H]1CN(C)Cc1ccncc1`, the CPE inhibition was 35.7% (active).

Turning to `CC=Cc1ccc2n(c1=O)C[C@@H]1[C@@H](CO)[C@H](C(=O)N3CCCCC3)[C@H]2N1C(=O)C1CCC1` (mixture of isomers), the CPE inhibition was 1.43%.

As to `C[C@@H]1CN([C@@H](C)CO)C(=O)c2cccc(NC(=O)Nc3ccc4c(c3)OCO4)c2O[C@@H]1CN(C)C(=O)Nc1ccc(F)cc1`, the CPE inhibition was 16.1%.

Take `CCC(=O)Nc1ccc2c(c1)OC[C@H](C)N(CC1CCOCC1)C[C@@H](C)[C@@H](OC)CN(C)C2=O`: the CPE inhibition was -4.88%.

For `Cc1cccc(C)c1NC(=O)CNC(=O)c1ccc(N2CCOCC2)c([N+](=O)[O-])c1`, the CPE inhibition is -8.12%.

Regarding `C[C@H]1CN([C@@H](C)CO)C(=O)c2cc(NS(=O)(=O)c3cccs3)ccc2O[C@@H]1CN(C)C(=O)Nc1ccccc1`, the CPE inhibition is 22.2% (active).

As to `C[C@@H]1CN([C@H](C)CO)C(=O)c2cc(C#Cc3cccnc3)cnc2O[C@@H]1CN(C)Cc1ccc(F)cc1`, the CPE inhibition is -0.76%.

Turning to `CNC[C@@H]1Oc2cc(C#CC3(O)CCCC3)ccc2S(=O)(=O)N([C@@H](C)CO)C[C@H]1C`, the CPE inhibition is 12.4%.

As to `COc1cccc(NC(=O)N(C)C[C@H]2Oc3cc(/C=C/c4ccccc4)ccc3S(=O)(=O)N([C@H](C)CO)C[C@@H]2C)c1`, the CPE inhibition is 1.83%.

For the molecule `CC(C)NC(=O)N1CCCCN2[C@H](CO)[C@@H](c3ccc(Br)cc3)[C@H]2C1`, the CPE inhibition was -4.94%.

`C[C@@H]1CN([C@H](C)CO)C(=O)c2cc(NC(=O)CCCCCC(=O)Nc3ccccc3N)ccc2O[C@@H]1CN(C)Cc1ccncc1`: the CPE inhibition is -1.11%.

Take `O=C(NC[C@H]1[C@@H](c2ccccc2)[C@H](CO)N1CC1CC1)c1cccnc1`: the CPE inhibition is -7.73%.

With `O=C(NC1CCCCC1)C1CCCN(S(=O)(=O)c2ccc(Br)s2)C1` (stereo unspecified), the CPE inhibition was 2.35%.

Regarding `C=CCn1cc(-c2cccc(C(F)(F)F)c2)cc(C#N)c1=O`, the CPE inhibition is -0.13%.

Turning to `O=C(c1cccnc1)N(c1cc2sc(=O)oc2c2ccccc12)S(=O)(=O)c1ccccc1`, the CPE inhibition is -6.54%.

In the case of `O=C(C[C@H]1CC[C@H]2[C@@H](COC[C@@H](O)CN2C(=O)c2ccc3c(c2)OCO3)O1)NC1Cc2ccccc2C1`, the CPE inhibition was 32.6% (active).

For `C[C@H]1CCCCO[C@H](CN(C)S(=O)(=O)c2ccc(F)cc2)[C@@H](C)CN([C@@H](C)CO)C(=O)c2cc(NS(=O)(=O)c3cn(C)cn3)ccc2O1`, the CPE inhibition was 12.6%.

As to `CO[C@@H]1CN(C)C(=O)c2cc(NC(=O)C3CCOCC3)ccc2OC[C@@H](C)NC[C@@H]1C`, the CPE inhibition was 23.2% (active).

Turning to `C[C@H](O)C#Cc1cnc2c(c1)C(=O)N([C@H](C)CO)C[C@@H](C)[C@@H](CN(C)C(=O)Nc1ccc(C(F)(F)F)cc1)O2`, the CPE inhibition is -2.9%.

For the molecule `C[C@@H]1CN([C@H](C)CO)C(=O)Cc2cc(NC(=O)Cc3ccccc3)ccc2O[C@H]1CN(C)S(=O)(=O)c1cccs1`, the CPE inhibition is 1.69%.

`C[C@@H]1CN([C@@H](C)CO)S(=O)(=O)c2ccc(C3=CCCCC3)cc2O[C@@H]1CN(C)Cc1cccc(C(=O)O)c1`: the CPE inhibition is 0.212%.

With `Cc1ccc(S(=O)(=O)NCC[C@H]2CC[C@@H](NS(=O)(=O)c3ccccc3Cl)[C@H](CO)O2)cc1`, the CPE inhibition is -7.15%.

With `C[C@@H]1CN([C@@H](C)CO)C(=O)c2cc(C3=CCCC3)cnc2O[C@H]1CN(C)Cc1ccccc1F`, the CPE inhibition is 3.87%.

Regarding `Cc1noc(C)c1NC(=O)Nc1ccc2c(c1)C(=O)N([C@H](C)CO)C[C@H](C)[C@H](CN(C)Cc1ccc(C(=O)O)cc1)OCCCC[C@H](C)O2`, the CPE inhibition is 3.28%.

For the molecule `COc1ccc2c3c(n(C)c2c1)[C@@H](CO)N(C(=O)c1ccc(F)cc1)CC31CN(C(=O)c2ccc(F)cc2)C1`, the CPE inhibition was 2.03%.

Turning to `COc1ccc(NC(=O)N(C)C[C@@H]2Oc3c(NC(=O)Nc4cccc5ccccc45)cccc3C(=O)N([C@@H](C)CO)C[C@H]2C)cc1`, the CPE inhibition is 23.2% (active).

On to `CO[C@@H]1CN(C)C(=O)c2ccc(NC(=O)Nc3ccccc3)cc2OC[C@@H](C)N(C(=O)Nc2c(C)noc2C)C[C@@H]1C`, for which the CPE inhibition is -2.63%.

Regarding `C[C@@H]1CN([C@H](C)CO)C(=O)c2cccc(NC(=O)CCCCCC(=O)Nc3ccccc3N)c2O[C@H]1CN(C)Cc1ccc(Oc2ccccc2)cc1`, the CPE inhibition was -13.3%.

In the case of `COc1ccccc1S(=O)(=O)N1CC[C@@H]2[C@H](CO)Nc3ccc(-c4ccccc4F)cc3[C@@H]21`, the CPE inhibition was -1.18%.

As for `COc1ccc(SSc2ccc(OC)cc2C(=O)O)c(C(=O)O)c1`, the CPE inhibition is 2.7%.

In the case of `CS(=O)(=O)N1[C@H](C#N)[C@H](c2ccccc2-c2ccc(F)cc2)[C@@H]1CO`, the CPE inhibition was 29.1% (active).

Turning to `CCN1C(=O)[C@H]2[C@@H](c3ccccc3)N[C@]3(CCCN(Cc4ccc(C)cc4)C3=O)[C@H]2C1=O`, the CPE inhibition is -9.89%.

For `CCOC(=O)[C@H]1[C@H]2COc3ccc(C)cc3[C@@H]2N2C(=O)CN(Cc3ccc(F)cc3)C(=O)[C@@]12C`, the CPE inhibition was -7.57%.

For `CNC[C@H]1Oc2cc(C#CC(C)(C)O)ccc2S(=O)(=O)N([C@@H](C)CO)C[C@@H]1C`, the CPE inhibition was 29.3% (active).

Regarding `Cc1noc(C)c1S(=O)(=O)N(C)C[C@@H]1OCCCC[C@@H](C)Oc2ccc(NS(=O)(=O)c3ccccc3)cc2C(=O)N([C@H](C)CO)C[C@@H]1C`, the CPE inhibition is -8.98%.

With `O=C(CN1CCOCC1)N1CCCCN2[C@H](CO)[C@H](c3ccc(-c4ccccc4)cc3)[C@@H]2C1`, the CPE inhibition is 6.44%.

For the molecule `CN(C)CC(=O)N1CCCCN2[C@@H](CO)[C@H](c3ccc(-c4cccnc4)cc3)[C@@H]2C1`, the CPE inhibition was 33.3% (active).

For `O=C(O)C[C@@H]1CC[C@H](NC(=O)CCN2CCCCC2)[C@H](CO)O1`, the CPE inhibition was 20.1% (active).

As for `Cc1noc(C)c1S(=O)(=O)Nc1ccc2c(c1)CC(=O)N([C@@H](C)CO)C[C@H](C)[C@H](CN(C)C(=O)Nc1ccccc1)O2`, the CPE inhibition was -4.97%.

Consider `O=C(NCc1ccccc1)[C@H]1CCCN1C(=O)[C@H]1CCCN1C(=O)c1cc(F)cc(F)c1`, for which the CPE inhibition was -4.56%.

As for `C[C@H]1CN([C@@H](C)CO)C(=O)c2cc(/C=C/c3ccccc3)cnc2O[C@@H]1CN(C)C(=O)c1ccc(F)cc1`, the CPE inhibition is -7.53%.

For `CO[C@@H]1CN(C)C(=O)c2cc(NC(=O)c3ccc4c(c3)OCO4)ccc2OC[C@H](C)N(CCC(F)(F)F)C[C@H]1C`, the CPE inhibition is 2.23%.

For `Cc1ccc(C)c(CN2CCC(CNC(=O)C3CCCN(c4ncnc5c4nc4n5CCCCC4)C3)CC2)c1` (stereo unspecified), the CPE inhibition was 3.53%.

On to `COCC(=O)N1CC[C@@H]2[C@@H](CO)Nc3ccc(-c4ccc(C(=O)N(C)C)cc4)cc3[C@@H]21`, for which the CPE inhibition was 5.72%.

Source of the values: PubChem BioAssay AID651640 (Broad Institute, 2012).
